Test results as given in the supplement of paper PMC6555819.

Experiments:
Test in all cases: PBM binding z-score (relative to random genomic background probes); higher = stronger binding; sequences stand for … in GC…GCGATTGACAGCGTAGAATGAAGG
[1] = test system: RARb homodimer (NR concentration 270 nM)
Method in brief: (§1)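 Custom Agilent 4×180K protein-binding microarrays carried double-stranded probes, each with a 34-nt variable region. These regions held direct-repeat seeds, single-nucleotide variants, half-site ablations and random human genomic background sequences. Ligand-free nuclear receptor dimers were incubated on the arrays for 1 h, antibodies against each partner (one per run) detected binding, and scanned fluorescence was regression-normalized. Binding z-scores take the random background probes as reference.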

[2] = test system: RARg:RXRa (NR concentration 270 nM, RXRa partner concentration 90 nM)
Method in brief: as §1

[3] = test system: RARg homodimer (NR concentration 270 nM)
Method in brief: as §1

[4] = test system: RXRa DBDmut IVT, anti-RXR (DBD mutation: RXRa K156A/R161A, NR concentration 90 nM)
Method in brief: as §1

[5] = test system: RXRa homodimer (NR concentration 180 nM)
Method in brief: as §1

[6] = test system: THRa:RXRa (NR concentration 90 nM, RXRa partner concentration 90 nM)
Method in brief: as §1

[7] = test system: THRa homodimer (NR concentration 90 nM)
Method in brief: as §1

[8] = test system: VDR homodimer (NR concentration 270 nM)
Method in brief: as §1

Sequence | PBM binding z-score [1] | PBM binding z-score [2] | PBM binding z-score [3] | PBM binding z-score [4] | PBM binding z-score [5] | PBM binding z-score [6] | PBM binding z-score [7] | PBM binding z-score [8]
TCTGCTAGGTCAGTTGGTCAGCGAACGAGCTGCC | 2.57 | 2.96 | 3.87 | 0.527 | 0.834 | 1.21 | -0.151 | -0.461
GCAGACAAGTGAAACGCAGGTAACTCAGGGTGGC | -1 | -0.267 | -0.436 | -0.633 | 0.115 | 0.682 | -0.967 | -0.593
CCAGACAGGTGAAAGGTAACTCTGTCTGGTACGC | 0.719 | 1.24 | 0.754 | 0.07 | 2.07 | 1.01 | -0.229 | 0.0648
CACACTAGGTCACGAAAGGTCAAAGTCGAATGAC | 5.91 | 7.95 | 8.87 | 2.87 | 8.16 | 5.26 | 3.18 | 3.49
TCTTGTAGATCAAAGGTTGAGAAAGCCGAAGCCT | 0.0942 | 0.326 | -0.192 | 0.518 | 1.08 | 0.142 | -0.747 | -0.223
AATGCAGGGTCATCGTAGGCCAGAGTACGCACAG | 3.56 | 5.5 | 4.83 | 3.37 | 6.16 | 4.6 | 0.92 | 3.45
CCACGGAGGACAACAGGAGGTCAGAGCTGCCAGA | 3.72 | 3.61 | 3.45 | 0.466 | 2.08 | 2.8 | 1.28 | 1.48
CAAACTAGGGCACAGAGGTCAAAGTCCGTGCGTA | 4.61 | 5.79 | 5.63 | 2.66 | 5.91 | 3.79 | 1.32 | 5.23
AGTTAAAGTTCATCTAGGTAACGTAAGATATGCT | 3.84 | 5.06 | 5.65 | 4.63 | 4.14 | 3.21 | 0.583 | 5.32
TCAGATAGGTAATACAGGTGAAAGTCGGCATCTA | 0.54 | 0.562 | 0.364 | 1.27 | 1.03 | 0.795 | 0.181 | 0.187
CAGCCGAGGTCAGGGCCAGTATAGGAGGAACGTT | 3.81 | 5.52 | 5.53 | 2.15 | 5.24 | 3.92 | 1.97 | 1.53
TCTATTAGTTGAAGGGCAACCAACGAGTCCGTTT | 1.4 | 0.447 | 0.495 | 1.46 | 0.529 | 0.101 | 0.123 | 0.984
TAGCCTGGGTCATGCGGGCCAGTATAGTGTCGGC | 2.5 | 3.64 | 3.37 | -0.265 | 3.11 | 2.46 | -0.102 | 0.606
ATTGAAAGGTCGAGGTGAGTATAGAGAAAGGGAA | 3.09 | 4.26 | 4.24 | 1.13 | 4.51 | 3.18 | 1.04 | 1.18
CATCCAAGGTCAAGGTCAGTGAAAGAGACTCGAA | 5.3 | 6.9 | 7.48 | 3.81 | 6.28 | 4.48 | 3.62 | 3.23
AGTCAAAGTTTAGGACGAGGTAACGTAAAGCACG | 0.774 | 0.936 | 1.26 | 0.5 | 0.477 | 2.59 | 1.51 | 0.0811
TCATATTGGTAAATGCTAGGTGAAAGTCCGATCT | 0.619 | 0.03 | 0.0161 | 1.7 | 0.255 | 0.808 | 0.878 | 0.578
TCTCGGAGGACACGAAAGGTAAGAGCTCGACATC | 0.782 | 0.65 | 1.6 | 0.729 | 0.0654 | 2 | 0.0945 | -0.863
GGAACGAGGGCAAAGTTTATAGCATCTGTCGACG | 1.8 | 2.31 | 2.04 | 2.61 | 2.22 | 1.63 | -0.279 | 2.22
TCGGGTAGGTTAGTCGGGGCATTCAGCCAACATA | 1.24 | 0.503 | 0.704 | 0.58 | 0.0388 | 1.57 | 1.21 | 1.08
TAGCCTAGGTCATTGGGCCAGTAGAGTACGCATC | 3.11 | 3.83 | 4.04 | 1.34 | 2.79 | 2.88 | 0.722 | 1.3
GGAACGAGGGCTAAGTTGATAGCATCTGTCGACG | -0.586 | -0.0723 | 0.11 | 0.186 | -0.114 | -0.638 | -0.828 | -0.365
CAATCTAGGTCAAGGTCAAAGTCGGTTTGTGCCA | 5.05 | 5.89 | 6.37 | 3.25 | 5.61 | 4.65 | 4.37 | 4.3
AGAACGAGGGCACGCTGAGTTGATAGCTGAGTAG | 1.13 | 2.07 | 2.06 | 2.15 | 1.37 | 1.92 | -0.0647 | 1.7
CCTTACGGGTGACTCCAGGTTATAGCATCGGAGT | 0.532 | 0.648 | 0.639 | -0.594 | 0.973 | 3.65 | 0.215 | 0.0105
GCTAGCAGCCCATTTGGGTCACTCAATGACGGGC | 1.07 | 0.319 | 0.556 | -0.892 | 0.587 | 1.24 | 0.119 | -0.375
ACTAGTAGGCCAAGTTTGGGTCACTCAAACAAAG | 2.48 | 2.53 | 2.16 | 0.0627 | 1.15 | 2.6 | 1.31 | 0.613
TCTTGTACATCAAGCAGGTTAAGAAAGCCTGAGT | 0.323 | 0.395 | 0.0243 | 0.896 | 0.677 | 0.334 | -0.0584 | 0.438
ATCTCGAGGTAAAAGTTCAGTGAATCCCGAGGAT | 2.35 | 2.35 | 1.86 | 0.47 | 2.58 | 1.99 | 0.159 | 0.883
